Source: PubChem BioAssay
KDM5B inh = KDM5B demethylase inhibition | KDM5B demethylase, FDH-coupled NADH fluorescence (FDH is formaldehyde dehydrogenase) | Q9UGL1 | Potency, µM (highest dose often 57.7 µM), hits mostly inhibitors | 220,000 compounds, 2.6% hits; active = well fitted inhibition curve with a large enough effect; inconclusive = small, poorly fitted or top-dose-only effect; inactive = no such curve, though single readings can be large or run the other way; note: potency is the fitted concentration of half-maximal effect; 0% is about no effect; nearly all actives have a fitted effect of over 70% in size
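Coupled FDH/NAD⁺ fluorescence readout. KDM5BΔAP 200 nM final; compound titration, 10 min RT preincubation; substrate mix 12.5 µM H3K4me3, 25 µM 2-OG, 50 µM Fe(II), 100 µM ascorbate, 0.25 mM NAD⁺, 0.25 U/mL FDH; ΔRFU over 30 min.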
IP6K1 inhibitor = inhibitors of human IP6K1; 140,000 compounds, 0.81% hits; IP6K1 kinase, ADP-Glo luminescence, 2 h; stronger effect = lower value; activity change, % (series mostly up to about 58 µM); AID 1645851; Q92551; in the data active = activity change below about -25%; note: % is set by controls: 0 for no effect and ±100 for the full control effect
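ADP-Glo luminescence measures ADP made by human IP6K1 during a 2 h RT reaction with ATP/IP6 (mix at 1.3 mM/130 uM); top library doses 57.5 and 19.1 uM final.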
Numbers without * were called inactive; i = inactive; ? = inconclusive; . = not tested or not shown. Shown are actives, neighbours in structure and some others; about 2.8% of the full set was active somewhere.

SMILES | KDM5B inh | IP6K1 inhibitor
O=C(Cc1c[nH]c2ncc(-c3ccccc3)cc12)Nc1cccnc1 | ? | -14.5
Cn1nccc1CN1CCCC2(COc3ccccc3C(=O)N2)C1 (stereo not drawn) | 39.8µM* | 7.0
Cc1ccc(F)cc1S(=O)(=O)NC1CCN(c2ccc(=O)n(CC3CC3)n2)CC1 | 28.2µM* | -0.2
Cc1[nH]cnc1CN1C[C@@H]2CN(C(=O)CCC3CC3)C[C@]2(C(=O)O)C1 | i | 4.9
COc1ccc(C(=O)N2CCCC(C(=O)N3CCC(N4CCOC4=O)CC3)C2)cc1 (stereo not drawn) | . | 11.2
CN1C(=O)CO[C@H]2CN(c3ccc(C#N)cn3)C[C@H]21 | 35.5µM* | 4.2
Cc1ccc(OCC(=O)Nc2ccc3oc(-c4cccnc4)nc3c2)cc1 | i | .
CN1C(=O)[C@H]2CN(Cc3ccc(C(F)(F)F)cc3)C[C@H]2C1=O | i | -2.3
CCn1ccnc1CN(C)c1ccc(-c2nc(C3CC3)no2)cn1 | ? | 17.2
COCCNC(=O)[C@@H]1C[C@@H](c2ccc(F)cc2)N([S+](=O)([O-])c2cccnc2)C1 | 35.5µM* | -3.3
NC(=O)COc1ccc(Cl)cc1CN1CCCC(CO)(CC2CC2)C1 (stereo not drawn) | i | 2.1
CCOc1cccc(CNC(=O)C2Cn3cccc3C(=O)N2Cc2ccccc2)c1 (stereo not drawn) | i | 2.8
Cc1ccc(-c2noc([C@@H]3CCCN3C(=O)Cc3cccc(C)c3)n2)cc1 | i | -1.0
COCCOc1ccc(N2CCN(CCn3ncc4c3nc(N)n3nc(-c5ccco5)nc43)CC2)cc1 | . | -3.6
O=C(Nc1ccc(Cl)cc1)N1CCC(CN2CCCC2)CC1 | ? | 24.9
CCC(C)NC(=O)c1cc(-c2ccccc2)nc2ccccc12 (stereo not drawn) | i | .
CC(=O)c1cccc(Nc2nc(-c3ccc(Cl)cc3)nc3ccccc23)c1 | i | .
C#CCNC(=O)C1CCCN(c2nc3ncccc3o2)C1 (stereo not drawn) | ? | 4.4
CN(C)C[C@@H]1CN(C2CCOCC2)C[C@H]1NC(=O)Cc1ccc(F)cc1 | ? | 3.4
COc1ccc(C(=O)NC2CCN(c3cc(-c4cccs4)[nH]n3)C2)cc1OC (stereo not drawn) | 11.2µM* | 5.8
O=C(NC1CC1)C(Sc1ccc2c(c1)OCCCO2)c1ccc(F)cc1 (stereo not drawn) | i | .
Cc1noc2c(Nc3ccncc3)cc(-c3ccc(F)cc3)nc12 | 28.2µM* | -9.5
CC1(COc2cccnc2)COc2ccc(C(=O)NCc3ccc4c(c3)OCO4)cc2N1 (stereo not drawn) | 15.8µM* | -5.9
COC(=O)CNC(=O)c1nc(-c2ccc(Cl)cc2Cl)c2cnccn12 | 79.4µM* | -14.4
CCCN(Cc1nc(-c2ccc(C(F)(F)F)cc2)oc1C)CC1CCCO1 (stereo not drawn) | i | 13.0
SMILES | KDM5B inh | IP6K1 inhibitor
O=C(Nc1ccc(SC(F)F)cc1)c1n[nH]c(=O)c2ccccc12 | i | .
O=C(C1CCN(C(=O)N2CC3CC(C2)[C@H]2CCCC(=O)N2C3)CC1)N1CCN(c2ccccn2)CC1 (stereo partly drawn) | 25.1µM* | 11.8
O=C(c1ccc2nccn2c1)N1CCC(Cc2ccccc2)CC1 | . | 17.7
CC(C)Cc1nc2nccc(-c3ccccn3)n2n1 | ? | -1.3
CCN(CC)C(=O)CN(C)c1nc2ccccc2o1 | i | .
Cn1cc2c3c(cccc31)CN(C(=O)Cc1ccccc1F)CC2 | 28.2µM* | 31.2
O=C(NCc1nnc2c(-c3nc(C4CC4)no3)cccn12)c1ccccc1Cl | ? | 26.1
CC(=O)Nc1ccc(CNC[C@H]2COCc3nc4ccc(C)cc4n32)cc1 | i | -7.9
Cc1cccc(C)c1NC(=O)C(C)n1nc(-c2ccccc2)ccc1=O (stereo not drawn) | i | .
CC(C(=O)N1CCc2onc(-c3ccc(C(F)(F)F)cc3)c2C1)N1CCCC1=O (stereo not drawn) | i | 6.4
COC(=O)c1cc(C#N)c(N2CC[C@H](CO)[C@@H](O)C2)nc1C | 25.1µM* | 7.2
Cc1nc2cnccn2c1C(=O)NCc1ccccc1 | . | 18.3
COc1cccc(CC(=O)NCc2nnc3ccc(-c4ccccc4)nn23)c1 | i | 14.6
O=C(NCCCc1ccccc1)c1n[nH]c2c1CN(C(=O)c1ccccc1F)CC2 | i | -1.5
Cc1ccc(C)c(NC(=O)c2cc3n(n2)CC(c2ccc(Cl)cc2)OC3)c1 (stereo not drawn) | 28.2µM* | 26.5
CN(C)C[C@H]1C[C@@H](CO)CN(C(=O)c2ccccc2OC(F)(F)C(F)F)C1 | i | -6.9
CS(=O)(=O)Cc1ccc(C(=O)Nc2ccc(F)c(F)c2)cc1 | i | .
CC(C)c1ccc(-c2cc(C(=O)O)[nH]n2)cc1 | i | .
CCCN1CC(Oc2cccc(C(=O)N3CCOCC3)c2)C1 | i | -5.0
Cc1nn(Cc2ccccc2)c(C)c1CNS(=O)(=O)c1ccc(F)cc1 | i | .
O=C(CCc1ncc(-c2ccccc2)o1)NC12CC3CC(CC(C3)C1)C2 | i | .
CCOC(=O)c1ccc(NC(=O)N2CCc3c(nc4cc[nH]n4c3=O)C2)cc1 | 22.4µM* | 0.5
CN1C[C@H](NCc2ccc(C(F)(F)F)cc2)CCC[C@@H](C(=O)NC2CC2)CC1=O | i | -6.1
COc1ccc(F)cc1-c1ccc(C=O)cc1 | 50.1µM* | -13.9
Cc1ccc(C)c(-n2cccc2C=O)c1 | i | .
SMILES | KDM5B inh | IP6K1 inhibitor
CN(C)C[C@@H]1CN(c2ncccn2)C[C@H]1NC(=O)Cc1ccc(F)cc1 | 28.2µM* | 4.8
CCCCOc1ccc(-c2cncc(C(=O)NCc3cccnc3N3CCOCC3)c2)cc1Cl | . | 2.9
CN(C)CCNC(=O)c1nc2nc(-c3ccccc3)c(-c3cccnc3)cc2n1C | 20µM* | 6.3
COc1ccc(-c2ccc3nnc(CNC(=O)c4cc(Cl)ccc4OC)n3n2)cc1 | i | -8.9
COc1ccc(-c2nc(C3CC3)nc3c2CCN(CCC(C)C)CC3)cc1 | 79.4µM* | 12.0
CCc1cccc(C)c1NC(=O)Cn1ccn2nc3c(c2c1=O)CCCCC3 | ? | 5.5
CC(=O)Nc1cccc(-c2ccc3c(n2)CN(Cc2ccccc2)C(=O)CO3)c1 | i | -18.7
CN1C(=O)[C@@H]2C[C@@H](CN2C(=O)c2ccccc2)Oc2ccccc21 | i | 7.1
COCCCNC(=O)c1cc(-c2ccc(F)cc2)nc2c1cnn2C | . | 18.1
CCNc1ncc(C(=O)NC2CC(c3nnc(CO)n3CC)C2)cn1 (stereo not drawn) | 25.1µM* | 8.6
COc1ccccc1-c1nc(-c2nnn3c2COC(c2ccccc2Cl)C3)no1 (stereo not drawn) | 28.2µM* | 1.9
COc1ccc(CN2CCc3nc(C4CC4)nc(-c4ccc(OC)cc4)c3CC2)cc1 | ? | -0.9
COc1ccc(OC)c(-c2cc(-c3ccccc3)nc3c(C)noc23)c1 | 35.5µM* | 12.4
COc1cc(C(=O)N2CCc3c(nc(C)nc3N(C)C)C2)cc(OC)c1OC | i | 0.6
